The supplement of paper PMC6992640

Tested on: WHIM30 (cells of a triple-negative basal-like breast cancer xenograft)
Assay: cell viability of combination (% of vehicle); higher = less cytotoxic
Conditions: 1 µM; 72 h; partner dose: 10 nM
Method: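 PDX cells were treated for 72 h with each drug at 1 µM plus carfilzomib (10 nM; 100 nM for WHIM2). Luciferase viability is expressed as percent of vehicle.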

Structure (SMILES) | cell viability of combination
COc1cc2nccc(Oc3ccc(NC(=O)NC4CC4)c(Cl)c3)c2cc1C(N)=O [Lenvatinib (E7080)] + CC(C)C[C@H](NC(=O)[C@H](CCc1ccccc1)NC(=O)CN1CCOCC1)C(=O)N[C@@H](Cc1ccccc1)C(=O)N[C@@H](CC(C)C)C(=O)[C@@]1(C)CO1 [Carfilzomib] | 21.9
Cc1c(-c2ccc(O)cc2)n(Cc2ccc(OCCN3CCCCCC3)cc2)c2ccc(O)cc12.Cl [Bazedoxifene HCl] + CC(C)C[C@H](NC(=O)[C@H](CCc1ccccc1)NC(=O)CN1CCOCC1)C(=O)N[C@@H](Cc1ccccc1)C(=O)N[C@@H](CC(C)C)C(=O)[C@@]1(C)CO1 [Carfilzomib] | 11.3
CCN1CCN(Cc2ccc(Nc3ncc(F)c(-c4cc(F)c5nc(C)n(C(C)C)c5c4)n3)nc2)CC1.CS(=O)(=O)O + CC(C)C[C@H](NC(=O)[C@H](CCc1ccccc1)NC(=O)CN1CCOCC1)C(=O)N[C@@H](Cc1ccccc1)C(=O)N[C@@H](CC(C)C)C(=O)[C@@]1(C)CO1 [Carfilzomib] | 23.6
C=C(c1ccc(C(=O)O)cc1)c1cc2c(cc1C)C(C)(C)CCC2(C)C [Bexarotene] + CC(C)C[C@H](NC(=O)[C@H](CCc1ccccc1)NC(=O)CN1CCOCC1)C(=O)N[C@@H](Cc1ccccc1)C(=O)N[C@@H](CC(C)C)C(=O)[C@@]1(C)CO1 [Carfilzomib] | 25.7
Cc1nc(Nc2ncc(C(=O)Nc3c(C)cccc3Cl)s2)cc(N2CCN(CCO)CC2)n1 + CC(C)C[C@H](NC(=O)[C@H](CCc1ccccc1)NC(=O)CN1CCOCC1)C(=O)N[C@@H](Cc1ccccc1)C(=O)N[C@@H](CC(C)C)C(=O)[C@@]1(C)CO1 [Carfilzomib] | 26.6
Clc1ccc(C(Cn2ccnc2)OCc2c(Cl)cccc2Cl)c(Cl)c1.O=[N+]([O-])O (stereo not given) [Isoconazole nitrate] + CC(C)C[C@H](NC(=O)[C@H](CCc1ccccc1)NC(=O)CN1CCOCC1)C(=O)N[C@@H](Cc1ccccc1)C(=O)N[C@@H](CC(C)C)C(=O)[C@@]1(C)CO1 [Carfilzomib] | 16.4
CC1(C)Cc2c(-c3ccccc3)c(-c3ccc(Cl)cc3)c(CC(=O)O)n2C1 [Licofelone] + CC(C)C[C@H](NC(=O)[C@H](CCc1ccccc1)NC(=O)CN1CCOCC1)C(=O)N[C@@H](Cc1ccccc1)C(=O)N[C@@H](CC(C)C)C(=O)[C@@]1(C)CO1 [Carfilzomib] | 18.6
C[C@H]1O[C@@H](O[C@H]2[C@@H](O)C[C@H](O[C@H]3[C@@H](O)C[C@H](O[C@H]4CC[C@@]5(C)[C@H](CC[C@@H]6[C@@H]5C[C@@H](O)[C@]5(C)[C@@H](C7=CC(=O)OC7)CC[C@]65O)C4)O[C@@H]3C)O[C@@H]2C)C[C@H](O)[C@@H]1O [Digoxin] + CC(C)C[C@H](NC(=O)[C@H](CCc1ccccc1)NC(=O)CN1CCOCC1)C(=O)N[C@@H](Cc1ccccc1)C(=O)N[C@@H](CC(C)C)C(=O)[C@@]1(C)CO1 [Carfilzomib] | 4.55
COCCn1c2c([n+](Cc3cnccn3)c1C)C(=O)c1ccccc1C2=O.[Br-] + CC(C)C[C@H](NC(=O)[C@H](CCc1ccccc1)NC(=O)CN1CCOCC1)C(=O)N[C@@H](Cc1ccccc1)C(=O)N[C@@H](CC(C)C)C(=O)[C@@]1(C)CO1 [Carfilzomib] | 6.3
C=CC(=O)Nc1cc(Nc2nccc(-c3cn(C)c4ccccc34)n2)c(OC)cc1N(C)CCN(C)C + CC(C)C[C@H](NC(=O)[C@H](CCc1ccccc1)NC(=O)CN1CCOCC1)C(=O)N[C@@H](Cc1ccccc1)C(=O)N[C@@H](CC(C)C)C(=O)[C@@]1(C)CO1 [Carfilzomib] | 17.5
Clc1ccc(COC(Cn2ccnc2)c2ccc(Cl)cc2Cl)c(Cl)c1.O=[N+]([O-])O (stereo not given) [Miconazole Nitrate] + CC(C)C[C@H](NC(=O)[C@H](CCc1ccccc1)NC(=O)CN1CCOCC1)C(=O)N[C@@H](Cc1ccccc1)C(=O)N[C@@H](CC(C)C)C(=O)[C@@]1(C)CO1 [Carfilzomib] | 14
O=C(NC1CCN(CCCCC2(C(=O)NCC(F)(F)F)c3ccccc3-c3ccccc32)CC1)c1ccccc1-c1ccc(C(F)(F)F)cc1 [Lomitapide] + CC(C)C[C@H](NC(=O)[C@H](CCc1ccccc1)NC(=O)CN1CCOCC1)C(=O)N[C@@H](Cc1ccccc1)C(=O)N[C@@H](CC(C)C)C(=O)[C@@]1(C)CO1 [Carfilzomib] | 9.93
CN1CCN(c2ccc(C(=O)/N=c3\[nH][nH]c4ccc(Cc5cc(F)cc(F)c5)cc34)c(NC3CCOCC3)c2)CC1 [Entrectinib] + CC(C)C[C@H](NC(=O)[C@H](CCc1ccccc1)NC(=O)CN1CCOCC1)C(=O)N[C@@H](Cc1ccccc1)C(=O)N[C@@H](CC(C)C)C(=O)[C@@]1(C)CO1 [Carfilzomib] | 10.1
CC1CC(=O)NN=C1c1ccc(NN=C(C#N)C#N)cc1 (stereo not given) [Levosimendan] + CC(C)C[C@H](NC(=O)[C@H](CCc1ccccc1)NC(=O)CN1CCOCC1)C(=O)N[C@@H](Cc1ccccc1)C(=O)N[C@@H](CC(C)C)C(=O)[C@@]1(C)CO1 [Carfilzomib] | 21.5
COc1ccc2c(O[C@H]3CC4C(=O)N(C)CCCC/C=C\[C@H]5C[C@@]5(C(=O)NS(=O)(=O)C5CC5)NC(=O)[C@@H]4C3)cc(-c3nc(C(C)C)cs3)nc2c1C (stereo not given in full) [Simeprevir] + CC(C)C[C@H](NC(=O)[C@H](CCc1ccccc1)NC(=O)CN1CCOCC1)C(=O)N[C@@H](Cc1ccccc1)C(=O)N[C@@H](CC(C)C)C(=O)[C@@]1(C)CO1 [Carfilzomib] | 22.1
CC(=O)c1cc2c(o1)C(=O)c1ccccc1C2=O [Napabucasin] + CC(C)C[C@H](NC(=O)[C@H](CCc1ccccc1)NC(=O)CN1CCOCC1)C(=O)N[C@@H](Cc1ccccc1)C(=O)N[C@@H](CC(C)C)C(=O)[C@@]1(C)CO1 [Carfilzomib] | 5.17
CCN(CC)CCNC(=O)c1c(C)[nH]c(C=C2C(=O)Nc3ccc(F)cc32)c1C.O=C(O)CC(O)C(=O)O [Sunitinib malate] + CC(C)C[C@H](NC(=O)[C@H](CCc1ccccc1)NC(=O)CN1CCOCC1)C(=O)N[C@@H](Cc1ccccc1)C(=O)N[C@@H](CC(C)C)C(=O)[C@@]1(C)CO1 [Carfilzomib] | 33.1
CN1CCN(CCCN2c3ccccc3Sc3ccc(C(F)(F)F)cc32)CC1.Cl.Cl [Trifluoperazine 2HCl] + CC(C)C[C@H](NC(=O)[C@H](CCc1ccccc1)NC(=O)CN1CCOCC1)C(=O)N[C@@H](Cc1ccccc1)C(=O)N[C@@H](CC(C)C)C(=O)[C@@]1(C)CO1 [Carfilzomib] | 16.7
CC[C@@]1(O)C(=O)OCc2c1cc1n(c2=O)Cc2cc3c(CN(C)C)c(O)ccc3nc2-1.Cl [Topotecan HCl] + CC(C)C[C@H](NC(=O)[C@H](CCc1ccccc1)NC(=O)CN1CCOCC1)C(=O)N[C@@H](Cc1ccccc1)C(=O)N[C@@H](CC(C)C)C(=O)[C@@]1(C)CO1 [Carfilzomib] | 7.58
COc1ncc(-c2ccc3nccc(-c4ccnnc4)c3c2)cc1NS(=O)(=O)c1ccc(F)cc1F + CC(C)C[C@H](NC(=O)[C@H](CCc1ccccc1)NC(=O)CN1CCOCC1)C(=O)N[C@@H](Cc1ccccc1)C(=O)N[C@@H](CC(C)C)C(=O)[C@@]1(C)CO1 [Carfilzomib] | 8.27
